Molecules are shown by their SMILES. Values joined by “and” are separate entries in the source; they are usually repeats but may differ in a detail not shown here. Identical values can stand only once. Results filed as inconclusive are left out. Active and inactive are the calls of the source. Unless noted, the call rests on the fitted dose curve; in most records, active means well fitted inhibition curve with a large enough effect; inconclusive means small, poorly fitted or top-dose-only effect; inactive means flat fitted curve, though single readings scatter.

19 compounds from PubChem BioAssay (NCATS) can be followed below.

Assay [1] deals with Peroxisome proliferator-activated receptor gamma (Homo sapiens) (UniProt P37231). Briefly: qHTS assay for small molecule antagonists of peroxisome proliferator-activated receptor gamma signaling (AID 588537; active means well fitted inhibition curve with a large enough effect in the signal ratio, with a control signal flat, not every such curve was filed as active; the % refers to the signal ratio;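 further: reporter cells co-stimulated with 50 nM rosiglitazone agonist during compound treatment; % of control where 0% means no effect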). An outline of the steps:
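Step one: plate 3000 HEK293 UAS-bla cells per well in medium with 1% stripped serum and hold 6-6.5 h at 37 C. Step two: add compound and 50 nM agonist for 16 h. Step three: CCF4 loading, fluorescence read.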
On the technique in general: Quantitative high-throughput screening tests each substance at several concentrations.

Assay [2] can be described thus: qHTS assay for small molecule agonists of retinoid X receptor alpha signaling (AID 588544; calls by dose curve). The following applies: HEK293T RXRa-UAS-bla, beta-lactamase reporter, 18 h; 530 nm emission.
For assay [3], the target named is Retinoic acid receptor RXR-alpha (Homo sapiens) (UniProt P19793). The assay is described as above.
Assay [4] in a line: qHTS assay for small molecule antagonists of retinoid X receptor alpha signaling (AID 588546; active means well fitted inhibition curve with a large enough effect in the signal ratio, with a control signal flat, not every such curve was filed as active; the % refers to the signal ratio;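 further: cells stimulated with 9-cis-retinoic acid as agonist; on the % scale 0 is the no-effect control and ±100 the full control effect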). To be noted: HEK293T RXRa-UAS-bla, beta-lactamase ratio, antagonist mode; measured here: W530 green channel, cytotoxicity proxy. In outline:
(§1)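 Beta-lactamase reporter inhibition, read as CCF4 fluorescence ratio (ex 405, em 460/530 nm) after 2 h at RT. HEK293T UAS-bla cells, 2500/well, were stimulated with 9-cis-RA at 500 or 100 nM final alongside test compound for 18 h at 37 C.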

Assay [5] deals with Retinoic acid receptor RXR-alpha (Homo sapiens) (UniProt P19793). Described as above. The following applies: HEK293T RXRa-UAS-bla, beta-lactamase ratio, antagonist mode. In outline:
as §1

Assay [6] concerns the target Thyroid hormone receptor beta (Homo sapiens) (UniProt P10828). Briefly: qHTS assay for small molecule antagonists of thyroid hormone receptor beta signaling (AID 588547; active means well fitted inhibition curve with a large enough effect in the signal ratio, with a control signal flat, not every such curve was filed as active; the % refers to the signal ratio;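 further: cells stimulated with 0.4 nM T3 agonist during compound exposure; series mostly up to about 77 µM; on the % scale 0 is the no-effect control and ±100 the full control effect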). To be noted: TR-UAS-bla HEK293, beta-lactamase ratio, antagonist mode, 18 h. An outline of the steps:
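TR-UAS-bla GripTite HEK293 cells in 2% charcoal/dextran FBS medium; compounds 0.59 nM to 92 uM with T3 at 0.4nM final, 18 h at 37 C. Beta-lactamase read by CCF4 fluorescence (460/530 nm); Hill fits gave IC50 and efficacy.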

Assay [7] addresses Voltage-gated inwardly rectifying potassium channel KCNH2 (Homo sapiens) (UniProt Q12809). Briefly: qHTS Assay for Small Molecule Inhibitors of the Human hERG Channel Activity (AID 588834).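 Further: top concentration of the series differs between compounds; on the % scale 0 is the no-effect control and ±100 the full control effect; lower thallium flux fluorescence means stronger hERG block; nearly all actives have a fitted effect of over 50% in size.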 An outline of the steps: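 hERG-BacMam U2OS, 2000 cells/well; 0.7X FluxOR loading 1 hr RT dark; cpd ~10 min 37 °C; stim buffer; FDSS fluorescence 2 min @ 1 s; AC50 Hill fit.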
The target of assay [8] is Luciferin 4-monooxygenase (Photinus pyralis) (UniProt P08659). Briefly: Biochemical firefly luciferase enzyme assay for NPC (AID 624030).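 Further: purified P. pyralis luciferase at 10 nM with luciferin and ATP substrate; series mostly up to about 59 µM; 0% = DMSO and -100% = full luciferase inhibition by PTC124 control; nearly all actives have a fitted effect of over 70% in size.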 In outline: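 Purified P. pyralis luciferase at 10 nM in 50 mM Tris Acetate (final), luminescence read within 5 minutes of enzyme addition to compounds. Activity normalised to PTC124 versus DMSO; concentration-response curves classed by r2, magnitude and activity.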

For assay [9], the target named is Vitamin D3 receptor (Homo sapiens) (UniProt P11473). Description: qHTS assay for small molecule antagonists of vitamin D receptor signaling (AID 588541; calls by dose curve;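 further: receptor activated by calcitriol during compound treatment; series mostly up to about 77 µM; on the % scale 0 is the no-effect control and ±100 the full control effect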). In outline:
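VDR-UAS-bla HEK293T cells in 2% charcoal-stripped FBS were stimulated with 1-alpha,25-dihydroxyvitamin D3 (3 nM final) plus compound for 16 h at 37 C. The beta-lactamase CCF4 readout was normalized to 50 nM agonist and DMSO, and Hill fits gave IC50.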

For assay [10] the target is unchanged. Briefly: qHTS assay for small molecule agonists of vitamin D receptor signaling (AID 588543; calls by dose curve;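 further: 0% = DMSO basal and 100% = reference agonist control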). In outline: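 Reporter cells (HEK293T, VDR-UAS-bla) were seeded in medium with 2% charcoal-stripped serum and incubated 5 h, then compounds in concentration series were added for 16 h at 37 °C. Stimulation was scaled between DMSO basal and 50 nM 1α,25-dihydroxyvitamin D3.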

Chain of Voltage-gated inwardly rectifying potassium channel KCNH2 (Homo sapiens) (Q12809 whole entry, looked up): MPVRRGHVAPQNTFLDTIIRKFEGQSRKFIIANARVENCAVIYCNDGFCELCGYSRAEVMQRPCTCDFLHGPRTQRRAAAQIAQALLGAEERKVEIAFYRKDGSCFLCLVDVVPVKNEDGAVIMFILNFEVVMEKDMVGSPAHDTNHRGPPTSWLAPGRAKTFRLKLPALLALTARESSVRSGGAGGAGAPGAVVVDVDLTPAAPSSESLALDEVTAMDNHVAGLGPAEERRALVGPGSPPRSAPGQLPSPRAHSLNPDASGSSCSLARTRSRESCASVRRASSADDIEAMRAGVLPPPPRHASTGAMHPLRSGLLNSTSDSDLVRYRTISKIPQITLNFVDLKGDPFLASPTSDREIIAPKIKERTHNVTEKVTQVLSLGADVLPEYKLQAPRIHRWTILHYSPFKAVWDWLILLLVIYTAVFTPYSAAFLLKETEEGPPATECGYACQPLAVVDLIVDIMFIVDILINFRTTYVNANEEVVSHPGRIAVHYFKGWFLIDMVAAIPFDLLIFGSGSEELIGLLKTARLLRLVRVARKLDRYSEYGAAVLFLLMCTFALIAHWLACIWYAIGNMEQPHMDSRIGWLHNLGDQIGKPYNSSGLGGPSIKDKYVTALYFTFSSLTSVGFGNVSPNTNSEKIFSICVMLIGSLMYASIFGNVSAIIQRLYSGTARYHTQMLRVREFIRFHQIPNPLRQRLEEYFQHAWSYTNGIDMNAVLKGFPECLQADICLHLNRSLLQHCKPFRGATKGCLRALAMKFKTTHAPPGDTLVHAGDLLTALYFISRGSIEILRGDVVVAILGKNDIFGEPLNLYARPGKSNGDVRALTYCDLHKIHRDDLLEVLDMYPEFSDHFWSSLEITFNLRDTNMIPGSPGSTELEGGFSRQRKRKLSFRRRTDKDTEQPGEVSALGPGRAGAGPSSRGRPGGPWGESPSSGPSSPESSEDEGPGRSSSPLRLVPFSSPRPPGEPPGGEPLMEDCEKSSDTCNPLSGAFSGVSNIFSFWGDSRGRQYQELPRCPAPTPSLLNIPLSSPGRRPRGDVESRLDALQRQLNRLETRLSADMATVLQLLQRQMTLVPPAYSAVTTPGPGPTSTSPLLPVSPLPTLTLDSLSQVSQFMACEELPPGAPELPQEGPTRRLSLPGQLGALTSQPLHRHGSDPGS
Chain of Vitamin D3 receptor (Homo sapiens) (P11473 whole entry, looked up): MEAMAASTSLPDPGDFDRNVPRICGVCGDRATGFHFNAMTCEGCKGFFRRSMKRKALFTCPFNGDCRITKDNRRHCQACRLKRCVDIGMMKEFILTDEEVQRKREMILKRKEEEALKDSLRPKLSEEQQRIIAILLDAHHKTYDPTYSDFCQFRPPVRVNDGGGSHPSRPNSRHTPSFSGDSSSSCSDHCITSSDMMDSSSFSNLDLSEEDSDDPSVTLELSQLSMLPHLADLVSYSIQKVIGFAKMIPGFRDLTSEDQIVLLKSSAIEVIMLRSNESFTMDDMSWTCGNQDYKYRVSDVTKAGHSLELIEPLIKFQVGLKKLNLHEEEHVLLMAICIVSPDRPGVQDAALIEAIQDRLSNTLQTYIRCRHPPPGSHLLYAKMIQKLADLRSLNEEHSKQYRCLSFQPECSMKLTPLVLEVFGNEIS
Chain of Retinoic acid receptor RXR-alpha (Homo sapiens) (P19793 whole entry, looked up): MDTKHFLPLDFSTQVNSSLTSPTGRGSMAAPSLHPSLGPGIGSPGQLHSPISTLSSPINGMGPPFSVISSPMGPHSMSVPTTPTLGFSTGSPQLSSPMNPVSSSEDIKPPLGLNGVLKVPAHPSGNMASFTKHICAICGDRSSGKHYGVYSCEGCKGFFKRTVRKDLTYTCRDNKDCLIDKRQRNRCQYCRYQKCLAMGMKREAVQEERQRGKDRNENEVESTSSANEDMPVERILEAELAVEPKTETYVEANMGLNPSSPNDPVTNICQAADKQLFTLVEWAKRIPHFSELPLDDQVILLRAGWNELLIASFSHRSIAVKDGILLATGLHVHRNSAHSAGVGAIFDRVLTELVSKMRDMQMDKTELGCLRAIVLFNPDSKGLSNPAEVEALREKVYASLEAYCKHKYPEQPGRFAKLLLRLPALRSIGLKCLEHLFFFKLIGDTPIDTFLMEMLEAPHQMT
Chain of Peroxisome proliferator-activated receptor gamma (Homo sapiens) (P37231 whole entry, looked up): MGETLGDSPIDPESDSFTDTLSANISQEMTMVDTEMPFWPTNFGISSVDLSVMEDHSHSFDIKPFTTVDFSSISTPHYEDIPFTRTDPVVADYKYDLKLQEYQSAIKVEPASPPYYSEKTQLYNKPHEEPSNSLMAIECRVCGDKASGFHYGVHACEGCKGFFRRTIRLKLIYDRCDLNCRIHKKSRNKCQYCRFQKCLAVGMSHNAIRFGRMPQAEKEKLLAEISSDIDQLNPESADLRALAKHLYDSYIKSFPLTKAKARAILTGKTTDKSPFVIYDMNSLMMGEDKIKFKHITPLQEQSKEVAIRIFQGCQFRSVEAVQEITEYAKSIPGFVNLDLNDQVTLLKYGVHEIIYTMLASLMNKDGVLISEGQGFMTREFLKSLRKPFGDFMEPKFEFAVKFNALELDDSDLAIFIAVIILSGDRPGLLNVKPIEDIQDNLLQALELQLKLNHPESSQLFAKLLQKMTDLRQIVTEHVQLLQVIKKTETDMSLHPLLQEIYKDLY
Chain of Luciferin 4-monooxygenase (Photinus pyralis) (P08659 whole entry, looked up): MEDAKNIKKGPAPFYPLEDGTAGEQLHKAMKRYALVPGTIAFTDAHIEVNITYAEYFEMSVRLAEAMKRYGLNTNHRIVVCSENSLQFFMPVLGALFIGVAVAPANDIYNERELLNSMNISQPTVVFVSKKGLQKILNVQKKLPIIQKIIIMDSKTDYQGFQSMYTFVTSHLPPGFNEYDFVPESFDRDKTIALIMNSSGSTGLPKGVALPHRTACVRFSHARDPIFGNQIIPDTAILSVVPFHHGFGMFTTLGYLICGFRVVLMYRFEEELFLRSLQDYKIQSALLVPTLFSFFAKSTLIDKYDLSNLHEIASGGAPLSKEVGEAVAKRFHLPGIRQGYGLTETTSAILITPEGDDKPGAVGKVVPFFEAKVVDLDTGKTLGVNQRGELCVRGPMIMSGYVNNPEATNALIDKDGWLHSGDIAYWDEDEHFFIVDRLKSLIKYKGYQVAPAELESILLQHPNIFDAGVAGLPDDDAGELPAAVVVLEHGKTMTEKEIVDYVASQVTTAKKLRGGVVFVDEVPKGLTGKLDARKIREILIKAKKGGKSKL
Chain of Thyroid hormone receptor beta (Homo sapiens) (P10828 whole entry, looked up): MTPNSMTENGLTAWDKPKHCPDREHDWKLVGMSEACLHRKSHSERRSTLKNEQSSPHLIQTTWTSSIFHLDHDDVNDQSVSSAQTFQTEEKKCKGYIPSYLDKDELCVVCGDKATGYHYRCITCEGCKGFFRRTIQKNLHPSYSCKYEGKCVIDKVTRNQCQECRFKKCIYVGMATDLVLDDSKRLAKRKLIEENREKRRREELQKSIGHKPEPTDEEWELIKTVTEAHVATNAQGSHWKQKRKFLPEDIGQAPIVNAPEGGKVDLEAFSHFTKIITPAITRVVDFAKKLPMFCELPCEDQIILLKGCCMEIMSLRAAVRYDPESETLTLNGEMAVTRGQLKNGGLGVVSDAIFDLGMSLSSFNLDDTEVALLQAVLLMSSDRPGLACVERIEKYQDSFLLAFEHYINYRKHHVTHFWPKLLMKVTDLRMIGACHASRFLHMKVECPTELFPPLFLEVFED

On to `Cc1cc(O)cc(C)c1Cl`, for which the compound was classed as inactive in [1] and in assay [3]. Besides, the max response in [2] was -3.04%; in assay [4], -7.57%; in assay [5] it was 1.2% (inactive). The activity change % (negative = inhibition) in assay [6] is 6.71% (inactive). Besides, the Potency result in assay [7] and in [8] was “inactive” each time.
`O=C1C(c2[nH]c3ccccc3c2O)=Nc2ccccc21`: the max response in assay [2] was 16.9%; in assay [4], 0.17%; in [5], 9.96% (inactive). Also, the compound was classed as inactive in assay [3]. For the same compound, in assay [6], the activity change % (negative = inhibition) was 0.455% (inactive). Moreover, the Potency entry in assay [7] was “inactive”.
For `Cc1c(N(C)C)c(=O)n(-c2ccccc2)n1C`, the result in assay [9], in assay [10] and in assay [3] was inactive. Also, the max response is -14.4% and -18.2% in assay [2]; -6.41% and -1.97% in [4]; -3.15% (inactive) and -4.34% (inactive) in assay [5]. Further, in [6], the activity change % (negative = inhibition) is -16.1% (inactive) and 15.3% (inactive). For the same compound, the Potency entry in assay [8] is “inactive”.
Turning to `COC(=O)c1ccc(O)cc1`, the call in assay [1], in assay [9], in assay [10] and in [3] was inactive. In addition, the max response in assay [2] was 3.58%; in assay [4], -19.3%; in assay [5], -10.5% (inactive). The activity change % (negative = inhibition) in assay [6] was -5.41% (inactive). The Potency entry in assay [7] and in assay [8] was “inactive” throughout.
Take `CC1(C)[C@@H](OC(=O)CCC(=O)O)CC[C@]2(C)[C@H]3C(=O)C=C4[C@@H]5C[C@@](C)(C(=O)O)CC[C@]5(C)CC[C@@]4(C)[C@]3(C)CC[C@@H]12`: in [7], the Potency result is “inactive”.
On to `CCCCCCCCCCCCCCCCCCO`, for which the compound was called inactive in assay [1], in assay [9], in [10] and in assay [3]. Besides, the max response is -0.452% in assay [2], 4.76% in assay [4] and 3.77% (inactive) in [5]. Besides, the activity change % (negative = inhibition) in assay [6] was 3.9% (inactive). Moreover, the Potency result in assay [7] and in assay [8] was “inactive” throughout.
In the case of `O=C(O)CCCCC1CCSS1` (stereo unspecified), the result in assay [1], in [9] and in assay [10] was inactive. Also, the max response was -14.4% in assay [4] and -5.4% (inactive) in assay [5]. In addition, the activity change % (negative = inhibition) in [6] was 1.34% (inactive). Moreover, the Potency entry in [8] is “inactive”.
`O=C(O)c1cc(=O)c2ccccc2o1`: the Potency entry in [7] and in assay [8] was “inactive” throughout.
Regarding `Cc1c(Cn2ccnc2)c2ccccc2n1CCC(=O)O`, the Potency result in assay [7] and in assay [8] was “inactive” in each case.
As to `COC(=O)c1cccnc1`, the Potency entry in [7] and in assay [8] was “inactive” in each case.
On to `CC(C)c1cc2c(cc1S(=O)(=O)O)[C@@]1(C)CCC[C@@](C)(C(=O)O)[C@@H]1CC2`, for which the Potency result in [7] and in assay [8] was “inactive” in each case.
Take `CCCCCOC(=O)Nc1nc(=O)n([C@@H]2O[C@H](C)[C@@H](O)[C@H]2O)cc1F`: the Potency result in assay [7] was “inactive”.
For `O[C@@H]1CO[C@H]2[C@@H]1OC[C@@H]2O`, the Potency result in assay [7] and in [8] was “inactive” in each case.
In the case of `CC(=O)N[C@H]1[C@H]([C@H](O)[C@H](O)CO)OC(C(=O)O)=C[C@@H]1N=C(N)N`, the Potency result in assay [7] is “inactive”.
`CCCCCC(C)N` (stereo unspecified): the Potency entry in assay [7] and in assay [8] was “inactive” in each case.
For `CCCCCCCCCCCCCCCCN`, the Potency result in assay [7] and in [8] was “inactive” each time.
Consider `CC(=O)N1C[C@H](O)C[C@H]1C(=O)O`, for which the Potency entry in assay [7] is “inactive”.
For the compound `O=C(Cn1ccnc1[N+](=O)[O-])NCc1ccccc1`, the Potency result in assay [7] and in [8] was “inactive” in each case.
For the compound `CCCCCCCC(=O)OCC(O)CO` (stereo unspecified), the Potency entry in [7] and in assay [8] was “inactive” in each case.
